SKKanGAS inh – SKKanGAS growth inhibition; S. pyogenes SKKanGAS, kanamycin growth, BacTiter-Glo, 6 h; inhibition, % at 7.5 µM; actives 1.3% (n = 300,000); AID 1662;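 active = mean replicate score, as percent of positive control median, at least 50; inconclusive = mean below 50 but one replicate at or above 50; inactive = mean and every replicate below 50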;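 note: strain carries kanamycin resistance gene driven by streptokinase promoter and grows in 40 µg/ml kanamycin; loss of luminescence reflects streptokinase promoter inhibition or plain growth inhibition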
tim10-1 inh – inhibits growth of tim10-1 mutant yeast. actives 2.2% (n = 330,000). S. cerevisiae tim10-1 ts strain growth, BacTiter-Glo, 24 h. inhibition, % at 20 µM. AID 463190;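 active = inhibition of at least 40%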;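 note: mutant grown at 25 °C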
PfHsp90 set2 – growth inhibition of yeast expressing Plasmodium Hsp90; S. cerevisiae expressing PfHsp90, BacTiter-Glo ATP, 48 h; yeast lacking PDR1 and PDR3 efflux regulators; inhibition, % at 9.4 µM; actives 0.32% (n = 310,000); AID 504621;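 active = every replicate shows inhibition above about 80%, whatever the replicate mean, limit read from the data; inconclusive = mean inhibition reaches the set limit but some replicate falls short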
tim23-1 inh – tim23-1 yeast growth inhibition; S. cerevisiae tim23-1 growth, BacTiter-Glo luminescence, 24 h; inhibition, % at 20 µM; actives 1.3% (n = 330,000); AID 463212;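 active = growth inhibition of the mutant yeast at or above 50%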;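 note: temperature-sensitive mutant grown at 25 °C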
TIM10 inh – TIM10 yeast growth inhibition. S. cerevisiae TIM10 strain growth, BacTiter-Glo luminescence, 24 h. inhibition, % at 10 µM. actives 1.4% (n = 330,000);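 active = inhibition of 40% or more at the single tested concentration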;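 note: wild-type TIM10 isogenic control strain grown at permissive 25 °C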
tim10-1 confirm – tim10-1 yeast growth inhibition, confirmed; S. cerevisiae tim10-1 ts strain growth, BacTiter-Glo, 24 h; actives 56% (n = 7,400); inhibition, % at 20 µM; shares compounds with tim10-1 inh;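 active = inhibition of yeast growth at or above a set limit in either of two repeat tests at 20 µM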;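 note: tim10-1 mutant grown at permissive 25 °C to find synthetic lethal compounds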
Large screens that a line does not name were inactive (follow-up assays come after a bar, where shown). Hits are enriched below; roughly 4.4% of the tested compounds scored in any of these assays.

COc1ccc2c(c1)OC[C@H]1[C@H]2N2C(=O)CN(CCc3c[nH]c4ccccc34)C(=O)[C@@]2(C)[C@H]1c1ccccc1	none (no result: SKKanGAS inh)
O=C(Nc1ccc(N2CCN(C(=O)c3ccccc3)CC2)c(Cl)c1)c1ccc(Br)o1	tim10-1 inh 48 (no result: PfHsp90 set2) | tim10-1 confirm 39
CCC(C)NC(=O)c1c(N)n(/N=C/c2ccccn2)c2nc3ccccc3nc12 (stereo not drawn)	SKKanGAS inh 86.6, tim10-1 inh 41.6 | tim10-1 confirm inactive
CCOC(=O)CCc1c(C)n(CC)c2cc(-c3ccccc3OC)nn2c1=O	tim10-1 inh 41.7 | tim10-1 confirm inactive
COC(=O)c1cc(-c2ccc(C)o2)nc2ccccc12	none
CCOc1ccc(OCCNC(=O)c2cc(C3CC3)nc3c2cnn3C(C)C)cc1	none (no result: SKKanGAS inh)
O=C(Nc1ccc(S(=O)(=O)N2CCCCC2)cc1)c1cccnc1Cl	tim10-1 inh 42 | tim10-1 confirm inactive
O=C1CC(C(=O)N2CCN(c3ccccn3)CC2)CN1Cc1ccccc1Cl (stereo not drawn)	none
Cc1nn(-c2ccc(F)cc2F)c2c1-c1nc(N3CCCC3)ncc1CC2	tim10-1 inh 45 | tim10-1 confirm inactive
CCCn1c(=O)c(C(=O)NCc2cccnc2)c(O)c2ccccc21	none
CCCCNC(=O)c1ccc(NS(=O)(=O)c2ccc3[nH]c(=O)[nH]c3c2)cc1	none
CN(Cc1cnc2nc(N)nc(N)c2n1)c1ccc(C(=O)NC(CCC(=O)O)C(=O)O)cc1 (stereo not drawn)	none (no result: SKKanGAS inh, tim10-1 inh, tim23-1 inh, TIM10 inh)
Cc1cccc(CCNC(=O)c2cccc3c2C(=O)N(C2CCCCC2)C3)c1	tim10-1 inh 52.3 | tim10-1 confirm inactive
C/C(=N\NC(=S)NCCc1ccccc1)c1ccc(C)cc1	none (no result: PfHsp90 set2)
Cc1ccccc1CSCCNC(=S)Nc1ccccc1	tim10-1 inh 45.4 | tim10-1 confirm inactive
CCN(CC(=O)Nc1ccc(NC(C)=O)cc1)C(=O)CCCN1C(=O)c2ccccc2C1=O	none (no result: PfHsp90 set2)
COc1ccc(Br)cc1C(C[N+](=O)[O-])c1c(N)n(C)c(=O)n(C)c1=O (stereo not drawn)	none
O=C(Nc1ccc(F)cc1F)c1cccc(S(=O)(=O)N2CCCCC2)c1	tim10-1 inh 46 (no result: SKKanGAS inh, PfHsp90 set2) | tim10-1 confirm inactive
Brc1cc(Br)c2nc(-c3cccs3)ccc2c1	none
COc1cccc(OC)c1C(=O)OCC(=O)N(c1ccccc1)C1CCCCC1	none (no result: SKKanGAS inh)
O=C(NC(NNc1ccc([N+](=O)[O-])cc1)(C(F)(F)F)C(F)(F)F)c1ccccc1Cl	tim10-1 inh 47 (no result: PfHsp90 set2) | tim10-1 confirm inactive
Cc1cc(O)c2c(c1)C(=O)c1cc(O)cc(O)c1C2=O	tim10-1 inh 45.4 | tim10-1 confirm inactive
Oc1ccc(Br)cc1/C=N/n1cnc2ccccc21	tim10-1 inh 42 | tim10-1 confirm inactive
Cn1c(COc2ccccc2O)[n+](C)c2ccccc21	none
CN(CC(=O)Nc1ccc(F)c(F)c1F)C(=O)CCCSc1nc2ccccc2[nH]1	none (no result: PfHsp90 set2)
O=C(Nn1c(SCc2ccc(F)cc2)nc2ccsc2c1=O)c1ccccc1	tim10-1 inh 40.2 | tim10-1 confirm inactive
O=C1C=C(c2cc(C(F)(F)F)cc(C(F)(F)F)c2)C[C@@H](c2ccc(Cl)cc2)C1	none (no result: SKKanGAS inh)
COc1cc(-c2nnc(-c3cc(-c4ccccc4)nc4ccccc34)o2)cc(OC)c1OC	none (no result: SKKanGAS inh, tim10-1 inh, tim23-1 inh, TIM10 inh)
CN(C(=O)COC(=O)CCc1c[nH]c2ccccc12)c1ccccc1	tim10-1 inh 43 | tim10-1 confirm inactive
O=C(Nc1cccnc1)c1cn(-c2ccccc2)nc1-c1cccs1	tim10-1 inh 43.2 | tim10-1 confirm 42.9
CN(C)c1nc(-c2ccccn2)nnc1-c1ccccc1	tim10-1 inh 40.1 | tim10-1 confirm inactive
O=C(Nc1cccc(C(F)(F)F)c1)N1CCC(c2nc(-c3ccc(F)cc3)no2)CC1	tim10-1 inh 42 (no result: PfHsp90 set2) | tim10-1 confirm 39
Cc1c(C(=O)N2CCN(CC(=O)Nc3ccccc3Cl)CC2)oc2ccc(Br)cc12	none (no result: SKKanGAS inh, PfHsp90 set2)
O=C(NCC(c1ccco1)N1CCN(c2ccccc2F)CC1)OCc1ccccc1 (stereo not drawn)	none
CCN(CC)C(=S)NC(=O)c1ccc(OC)c(Br)c1	tim10-1 inh 43.6 | tim10-1 confirm inactive
